Experimental data: PubChem BioAssay
The source made the active and inactive calls. Unless noted, how the calls were made is not given here.

Columns and labels:
[1] = kinase inhibitors against Plasmodium liver-stage infection, cell-based, known kinase inhibitor set, luminescence, hepatoma host viability (AID 624392); details: Plasmodium liver stage in hepatoma cells, luciferase luminescence, concentration not given here; liver cell % of control: measured here: host liver cell viability; parasite % of control: stronger effect = lower value;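 further: infected cells incubated roughly two days before readout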
[2] = modulators of glucocorticoid suppression of NF-kB, cell-based, luciferase, IL-1B stimulus, dexamethasone (AID 624486); details: NF-kB luciferase reporter, IL-1B + dexamethasone, luminescence; percent of negative control (+Dex): actives lie on both sides, concentration not given here; z-score: measured here: IL-1B alone, no Dex;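 on percent of negative control (+Dex): 100% = mean signal of vehicle control wells on the plate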
[3] = kinase inhibitors altering Pseudomonas killing of worms, whole organism (AID 651566);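 further: tested at 14 µM; sign flipped so higher z means a lower ratio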; details: C. elegans killed by P. aeruginosa, survival ratio
[4] = activators of macrophage pro-inflammatory response, cell-based, murine, luminescence (AID 652131); details: murine macrophage pro-inflammatory reporter, stronger effect = higher value
[5] = target: Cellular tumor antigen p53 (Homo sapiens) (UniProt P04637); assay: kinase inhibitors altering GFP-p53 stability in HPV16-positive cells, imaging, known kinase inhibitor set, EGFP/DsRed ratio (AID 1053116); details: stronger effect = higher value; EGFP object count: measured here: GFP-p53 positive objects count;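 further: cells exposed to compounds for 24 h at 37 °C before reading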
Sequence of Cellular tumor antigen p53 (Homo sapiens) (P04637 whole entry, looked up): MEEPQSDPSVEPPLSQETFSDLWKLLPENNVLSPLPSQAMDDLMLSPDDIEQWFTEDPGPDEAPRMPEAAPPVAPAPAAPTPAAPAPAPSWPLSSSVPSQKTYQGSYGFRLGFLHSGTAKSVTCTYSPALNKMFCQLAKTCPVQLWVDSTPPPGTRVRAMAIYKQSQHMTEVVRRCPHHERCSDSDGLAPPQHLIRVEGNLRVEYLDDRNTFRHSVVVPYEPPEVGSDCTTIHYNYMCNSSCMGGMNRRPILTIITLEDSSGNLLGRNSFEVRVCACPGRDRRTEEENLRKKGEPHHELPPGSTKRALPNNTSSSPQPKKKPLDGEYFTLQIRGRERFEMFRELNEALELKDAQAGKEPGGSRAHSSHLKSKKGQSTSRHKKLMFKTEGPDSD

[6] = IRF3 reporter activation in THP-1 macrophages, cell-based, PMA-stimulated THP-1, luminescence (AID 1053176); details: PMA-differentiated THP-1, IRF3 reporter luminescence; stronger effect = higher value
[7] = survival rescue of mitochondrial mutant cells in low glucose, primary screen, MELAS cybrids, Rieske KO mouse fibroblasts, CellTiter-Glo (AID 1508586;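 active means mean z-score across replicates of 1.96 or higher in either the MELAS or the Rieske mutant cell line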;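 further: z relative to plate mean and SD of compound and empty wells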)
[8] = MELAS cybrid survival, CellTiter-Glo 48 h, stronger effect = higher value
[9] = Rieske KO mouse fibroblast survival, CellTiter-Glo 72 h

Row | Compound | liver cell % of control [1] | parasite % of control [1] | percent of negative control (+Dex) [2] | z-score [2] | z-score [3] | z-score [4] | EGFP object count [5] | EGFP/DsRed ratio [5] | fraction signal [6] | z-score [7, 8] | z-score [7, 9]
1 | CCS(=O)(=O)c1ccc(OC)c(Nc2ncc(-c3cccc(-c4ccccc4F)c3)o2)c1 | 111% | 98.4% (inactive) | 88% (inactive) | 0.785 | -0.07 (inactive) | -0.851 (inactive) | 3.5 | 0.511 (inactive) | 0.0015 (inactive) | 2.02 (active) | -0.444
2 | COc1cccc(-c2c[nH]c3c(N/N=C/c4ccncc4)ncnc23)c1 | 72.3% | 30.4% (inactive) | 129% (inactive) | -0.36 | -0.245 (inactive) | -1.59 (inactive) | 4 | 0.121 (inactive) | 0.002 (inactive) | -0.187 (inactive) | 0.000787
3 | COc1cc(/C=N/Nc2ncnc3[nH]ncc23)ccc1O | 81.7% | 96.9% (inactive) | 87.5% (inactive) | -0.055 | 0.42 (inactive) | -0.354 (inactive) | 2.5 | 0.119 (inactive) | 0.001 (inactive) | 0.451 (inactive) | -0.093
4 | CN(c1ccc(NC(=O)Nc2ccc(OC(F)(F)F)cc2)cc1)c1ccnc(Nc2cccc(S(N)(=O)=O)c2)n1 | 58.3% | 13.1% (inactive) | 81.5% (inactive) | -0.645 | 1.04 (inactive) | -1.34 (inactive) | 7.5 | 0.0983 (inactive) | -0.001 (inactive) | -1.15 (inactive) | 0.249
5 | CN(C)c1ccc2[nH]c(O)c(C=Nc3ccc(S(N)(=O)=O)cc3)c2c1 | 88.2% | 103% (inactive) | 93% (inactive) | 0.245 | 0.065 (inactive) | 0.675 (inactive) | 6.5 | 0.209 (inactive) | -0.008 (inactive) | 1.57 (inactive) | -0.102
6 | COC(=O)Nc1nc2ccc(S(=O)(=O)c3ccc(NC(=O)Nc4cc(C(F)(F)F)ccc4F)cc3)cc2[nH]1 | 80% | 100% (inactive) | 86.5% (inactive) | 0.105 | -0.105 (inactive) | 2.68 (inactive) | 1.5 | 0.00404 (inactive) | 0 (inactive) | 0.00101 (inactive) | -0.437
7 | COc1ccc(C2=C(N3CCc4ccccc43)C(=O)NC2=O)cc1 | 80.9% | 77.5% (inactive) | 84% (inactive) | -0.36 | 0.12 (inactive) | -0.139 (inactive) | 7.5 | 0.229 (inactive) | -0.0035 (inactive) | -0.15 (inactive) | -0.362
8 | COc1cccc(-n2ncc3c(N/N=C/c4cccc(F)c4)ncnc32)c1 | 106% | 81% (inactive) | 93.5% (inactive) | 0.615 | -0.05 (inactive) | -0.183 (inactive) | 5 | 0.0775 (inactive) | 0.0035 (inactive) | 1.45 (inactive) | -0.242
9 | CCCN1CCC(Oc2cc(Nc3nc(Nc4cccc(F)c4C(N)=O)c4cc[nH]c4n3)c(OC)cc2Cl)CC1 | 60.5% | 168% (inactive) | 77.5% (inactive) | -0.445 | 0.48 (inactive) | -0.663 (inactive) | 67.5 | 0.575 (active) | 0.0095 (inactive) | 0.312 (inactive) | 0.375
10 | NC(=O)c1ccc2c(-c3ccnc(NCCCO)n3)c(-c3ccc(F)cc3)nn2c1 | 85.3% | 58.4% (inactive) | 106% (inactive) | 0.705 | -0.18 (inactive) | 0.119 (inactive) | 4 | 0.0827 (inactive) | 0.003 (inactive) | -0.11 (inactive) | -0.24
11 | COc1ccc(-c2cc3c(N)ncnc3o2)cc1 | 106% | 203% (inactive) | 118% (inactive) | 2.92 | 0.775 (inactive) | 1.8 (inactive) | 6.5 | 0.215 (inactive) | -0.014 (inactive) | 1.14 (inactive) | 0.359
12 | NS(=O)(=O)c1ccc(N=Nc2c(O)[nH]c3ccc(C(=O)NCCCn4ccnc4)cc23)cc1 | 94% | 116% (inactive) | 83% (inactive) | -0.125 | 0.195 (inactive) | 0.038 (inactive) | 6 | 0.239 (inactive) | -0.0065 (inactive) | -0.0137 (inactive) | -0.000813
13 | COC(=O)Nc1nc2ccc(Oc3ccc(NC(=O)Nc4cccc(Cl)c4)cc3)cc2[nH]1 | 81.3% | 298% (inactive) | 122% (inactive) | 1.3 | 1.51 (inactive) | 0.651 (inactive) | 79.5 | 1.2 (inactive) | -0.0045 (inactive) | -0.179 (inactive) | -0.521
14 | CN(c1ccc(NC(=O)NCCN2CCOCC2)cc1)c1ccnc(Nc2ccc(CS(C)(=O)=O)cc2)n1 | 99.9% | 114% (inactive) | 94% (inactive) | -0.155 | 0.89 (inactive) | 2.96 (inactive) | 3 | 0.184 (inactive) | -0.0035 (inactive) | -0.011 (inactive) | -0.139
